Assay [1] can be described thus: A CellTox Green Cytotoxicity Assay to monitor cytotoxicity in HEK293 cells - 32 hour (AID 1224881). Also: nearly all actives have a fitted effect of over 40% in size. Also: potency is read from the fitted curve at half-maximal effect. The gist of the method:
(§1)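 Fluorescence from a DNA-binding dye excluded by viable cells was measured repeatedly in the same HEK293 wells (600 cells/well) during continuous compound exposure at 37 C. Each assay gives one read point: 0, 8, 16, 24, 32 or 40 h.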

A short description of assay [2]: A CellTox Green Cytotoxicity Assay to monitor cytotoxicity in HEK293 cells - 8 hour (AID 1224884). Also: nearly all actives have a fitted effect of over 35% in size. Also: potency is read from the fitted curve at half-maximal effect. Put shortly:
as §1

Assay [3] in a line: qHTS RealTime-Glo MT Cell Viability Assay in HepG2 cells - 16 hour (AID 1224885). Also: nearly all actives have a fitted effect of over 50% in size. Also: potency is read from the fitted curve at half-maximal effect. Put shortly:
(§2)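 qHTS, HepG2, 600 cells/well, RealTime-Glo (NanoLuc + prosubstrate) added with cells; 5 h preincubation; DMSO compound addition; 37 C; luminescence at 0/8/16/24/32/40 h.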
On the technique in general: Quantitative high-throughput screening tests each substance at several concentrations.

Assay [4] is described as follows: qHTS RealTime-Glo MT Cell Viability Assay in HEK293 cells - 24 hour (AID 1224886). Also: nearly all actives have a fitted effect of over 50% in size. Also: potency is read from the fitted curve at half-maximal effect. The gist of the method: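 Assay medium contained NanoLuc luciferase plus cell-permeant prosubstrate, added with HEK293 cells at 600 cells/well. After 5 h at 37 C/5% CO2 compounds were added; plates stayed at 37 C for 40 h with serial luminescence reads.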
Assay [5] is described as follows: qHTS RealTime-Glo MT Cell Viability Assay in HEK293 cells - 8 hour (AID 1224887). Also: top concentration of the series differs between compounds; nearly all actives have a fitted effect of over 50% in size. The gist of the method: (§3)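 Luminescence, which tracks viable cell number through reduction of the prosubstrate to a NanoLuc substrate, was read over continuous 37 C culture. Cells (600/well) were premixed with reagent and rested 5 h before 23 nL of compound in DMSO was pinned.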
Assay [6] in a line: A CellTox Green Cytotoxicity Assay to monitor cytotoxicity in HEK293 cells - 16 hour (AID 1224888). Also: nearly all actives have a fitted effect of over 35% in size. Put shortly: as §1
Assay [7] is described as follows: qHTS RealTime-Glo MT Cell Viability Assay in HepG2 cells - 0 hour (AID 1224889). Also: nearly all actives have a fitted effect of over 50% in size. The gist of the method: as §2
Assay [8] in a line: A CellTox Green Cytotoxicity Assay to monitor cytotoxicity in HepG2 cells - 8 hour (AID 1224890). Also: nearly all actives have a fitted effect of over 45% in size. Also: potency is read from the fitted curve at half-maximal effect. Put shortly:
(§4)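 Real-time cytotoxicity: fluorescence of a cell-impermeant cyanine dye binding DNA of dead HepG2 cells, measured repeatedly (0–40 h) during compound exposure at 37 C. Cells seeded 600/well with reagent, dosed after 5 h.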

The nature of assay [9]: qHTS assay to identify small molecule antagonists of the estrogen receptor alpha (ER-alpha) signaling pathway using the BG1 cell line in the presence of 0.1 nM 17-beta-estradiol - cell viability counter screen (AID 1259241). Also: nearly all actives have a fitted effect of over 40% in size. The gist of the method: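 Cells were plated and left 24 hr, compounds in DMSO were pinned in, 17beta-estradiol was added to 0.1 nM final, and after 22 hr CellTiter-Fluor reagent was added for 30 min before fluorescence was read.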

The nature of assay [10]: qHTS assay to identify small molecule antagonists of the androgen receptor (AR) signaling pathway using the MDA cell line in the presence of 0.5 nM R1881 - cell viability counter screen (AID 1259242). Also: nearly all actives have a fitted effect of over 45% in size. Put shortly: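 Live-cell protease activity was measured by CellTiter-Fluor fluorescence after 30 min. Before that, MDA-kb2 MMTV-luciferase cells had 16 hr at 37C without CO2, exposed to test compounds and 0.5 nM R1881 final.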

Assay [11] in a line: qHTS assay to identify small molecule HDAC inhibitors (AID 1259364). Also: top concentration of the series differs between compounds; nearly all actives have a fitted effect of over 45% in size. Put shortly: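 Luminescence read after 30 min room-temperature HDAC-Glo incubation measures cellular class I/II HDAC activity. Compounds were applied for 2 hr at 37 C to HCT-116 wild-type cells seeded the day before.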
Assay [12] can be described thus: qHTS assay to identify small molecule HDAC inhibitors - cell viability counter screen (AID 1259365). Put shortly: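 Counter screen in wild-type HCT-116 cells: compounds dissolved in DMSO are pin-transferred onto overnight-plated cells and left 2hr at 37C. ATP-based CellTiter-Glo luminescence then measures viable cells.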
Assay [13] in a line: qHTS assay to identify small molecule agonists of the sonic hedgehog signaling (Shh) pathway - cell viability counter screen (AID 1259366). Also: nearly all actives have a fitted effect of over 50% in size. Also: potency is read from the fitted curve at half-maximal effect. Put shortly:
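Cells are plated at 2,000 per well and left 4hr at 37C, 5% CO2 before compound addition. After 23hr of treatment, CellTiter-Fluor reagent is added for 1hr at 37C and fluorescence is measured.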

Assay [14] in a line: qHTS RealTime-Glo MT Cell Viability Assay in HEK293 cells - 0 hour (AID 1224880). Also: top concentration of the series differs between compounds; nearly all actives have a fitted effect of over 45% in size. Put shortly: as §3
Assay [15] can be described thus: A CellTox Green Cytotoxicity Assay to monitor cytotoxicity in HepG2 cells - 0 hour (AID 1224882). Also: nearly all actives have a fitted effect of over 35% in size. Also: potency is read from the fitted curve at half-maximal effect. The gist of the method: as §4
Assay [16] addresses Estrogen receptor (Homo sapiens) (UniProt P03372). Put plainly: qHTS assay to identify small molecule antagonists of the estrogen receptor alpha (ER-alpha) signaling pathway using the BG1 cell line in the presence of 0.1 nM 17-beta-estradiol (AID 1259244). Also: nearly all actives have a fitted effect of over 50% in size. Put shortly:
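Luciferase luminescence (ONE-Glo, 30 min at room temperature) was read after 22 hr at 37C exposure to compounds plus 17beta-estradiol at 0.1 nM final. Cells were VM7Luc4E2 with endogenous ER-alpha and an ERE-driven luciferase, pre-cultured 5 days in hormone-depleted medium.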

Assay [17] in a line: qHTS assay to identify small molecule phospholipidosis (PLD) inducers (AID 1259344; active = well fitted curve in the direction sought with a large enough effect; an effect the other way counts as inactive or inconclusive). The gist of the method: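 After 4 h attachment on collagen I, HepG2 cells were dosed with compound alongside LipidTOX Red, kept 24 h at 37 C, fixed, and imaged for lamellar phospholipid pits.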
Assay [18] can be described thus: A CellTox Green Cytotoxicity Assay to monitor cytotoxicity in HepG2 cells - 32 hour (AID 1224883). Also: nearly all actives have a fitted effect of over 50% in size. Also: potency is read from the fitted curve at half-maximal effect. The gist of the method: as §4
The nature of assay [19]: qHTS assay to identify small molecule antagonists of the sonic hedgehog signaling (Shh) pathway - cell viability counter screen (AID 1259367). Also: nearly all actives have a fitted effect of over 55% in size. Also: potency is read from the fitted curve at half-maximal effect. Put shortly: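 Conditioned medium drove Shh signaling in 3T3 Gli1-Luc cells exposed to compounds at 37C and 5% CO2. Viability was determined from CellTiter-Fluor fluorescence, with reagent incubated 1 hr after 23 hr of treatment.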

This is an account of results in PubChem BioAssay (Tox21).

Unmarked numbers belong to inactive results. Records with an inconclusive call do not appear. Active and inactive are the calls of the source. Unless noted, calls follow the shape of the dose curve; as a rule, active = well fitted curve in the direction sought with a large enough effect in the repeat runs; inconclusive = weak or mixed curves; inactive = no such curve, though single readings can be large; an effect the other way counts as inactive or inconclusive.

Sequence of Estrogen receptor (Homo sapiens) (P03372 whole entry, looked up): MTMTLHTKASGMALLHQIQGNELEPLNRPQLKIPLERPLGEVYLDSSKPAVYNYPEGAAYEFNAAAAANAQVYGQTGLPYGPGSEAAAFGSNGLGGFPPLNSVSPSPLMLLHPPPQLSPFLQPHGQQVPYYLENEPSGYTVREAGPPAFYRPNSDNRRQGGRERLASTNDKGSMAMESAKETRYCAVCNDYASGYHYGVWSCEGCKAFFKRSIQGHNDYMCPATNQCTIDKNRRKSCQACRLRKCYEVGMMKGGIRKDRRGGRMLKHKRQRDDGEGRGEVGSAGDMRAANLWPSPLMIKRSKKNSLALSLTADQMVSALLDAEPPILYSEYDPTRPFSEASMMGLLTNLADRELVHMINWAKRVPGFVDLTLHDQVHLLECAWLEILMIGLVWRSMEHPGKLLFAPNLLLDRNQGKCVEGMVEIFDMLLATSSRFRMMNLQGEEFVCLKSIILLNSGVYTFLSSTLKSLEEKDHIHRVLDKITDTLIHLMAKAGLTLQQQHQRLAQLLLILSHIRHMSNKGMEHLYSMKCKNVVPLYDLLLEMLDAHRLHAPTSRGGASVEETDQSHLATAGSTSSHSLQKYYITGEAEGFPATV

`CC/C=C\C/C=C\C/C=C\CCCCCCCC(=O)OCC`: the Potency result in [1], in assay [2], in assay [3], in assay [4], in assay [5] and in assay [6] was “inactive” each time. The Potency entry in assay [7], in assay [8], in assay [9], in [10], in assay [11] and in assay [12] was “inactive” throughout. Besides, the Potency result in assay [13] was “inactive”.
With `C[C@@H]1[C@H](O)[C@@H](C)/C=C/C=C\C=C\C=C\C=C\C=C\C=C\[C@H](O[C@@H]2O[C@H](C)[C@@H](O)[C@H](N)[C@@H]2O)C[C@@H]2O[C@](O)(C[C@@H](O)C[C@@H](O)[C@H](O)CC[C@@H](O)C[C@@H](O)CC(=O)O[C@H]1C)C[C@H](O)[C@H]2C(=O)O` (stereo in doubt), the Potency entry in [14], in assay [15], in [2], in assay [3], in assay [5] and in assay [6] was “inactive” in each case. Further, the Potency result in [7], in assay [8], in assay [9], in [16], in assay [17] and in assay [11] was “inactive” throughout. Moreover, the Potency entry in [12] was “inactive”.
As for `CCCCC(CC)COS(=O)(=O)O` (centres undefined), the Potency entry in [14], in assay [15], in [18], in [2], in assay [3] and in assay [4] was “inactive” throughout. The Potency result in assay [5], in assay [7], in [8], in [9], in assay [10] and in [16] was “inactive” in each case. For the same compound, the Potency result in assay [17], in assay [12] and in assay [13] was “inactive” throughout.
As for `O=[N+]([O-])C1(Br)COCOC1`, the Potency entry in [14], in [7], in assay [9], in [16] and in assay [12] was “inactive” throughout. The Potency in assay [1] was 54.9 µM (active); in [18], 49 µM (active); in [3], 49 µM (active); in [4], 38.9 µM (active); in [13], 43.3 µM (active).
With `CC(=O)OCC(=O)[C@@]1(OC(C)=O)[C@@H](C)C[C@H]2[C@@H]3C[C@H](F)C4=CC(=O)C=C[C@]4(C)[C@@]3(F)[C@@H](O)C[C@@]21C`, the Potency entry in [1], in assay [15], in assay [18], in assay [2], in assay [3] and in assay [4] was “inactive” each time. For the same compound, the Potency entry in [5], in [6], in [8], in assay [9], in assay [10] and in assay [17] was “inactive” throughout. In addition, the Potency result in assay [11], in assay [12], in assay [13] and in assay [19] was “inactive” each time.
For the compound `Cc1ccc2c(c1[N+](=O)[O-])C(=O)c1ccccc1C2=O`, the Potency result in assay [1], in [15], in assay [18], in assay [2], in assay [3] and in assay [5] was “inactive” in each case. For the same compound, the Potency result in assay [6], in [7], in assay [8], in assay [9], in assay [10] and in assay [16] was “inactive” each time. In addition, the Potency result in [11], in assay [12], in [13] and in [19] was “inactive” in each case.
Turning to `O=C1OC(=O)c2c(Br)c(Br)c(Br)c(Br)c21`, the Potency result in assay [14], in [1], in [18], in assay [2], in assay [3] and in assay [4] was “inactive” throughout. For the same compound, the Potency result in assay [6], in assay [7], in assay [8], in assay [9], in assay [10] and in [11] was “inactive” in each case. Besides, the Potency result in assay [12], in [13] and in assay [19] was “inactive” each time.
For the compound `O=C(O)CCC(=O)OC[C@@H](NC(=O)C(Cl)Cl)[C@H](O)c1ccc([N+](=O)[O-])cc1`, the Potency entry in [14], in assay [3], in assay [4], in [5], in assay [7] and in assay [9] was “inactive” in each case. Besides, the Potency result in [10], in [17], in assay [11], in assay [12], in assay [13] and in [19] was “inactive” in each case. The figures for the Potency in assay [15], in [2] and in assay [8] were 19 µM (active), 21.3 µM (active) and 21.3 µM (active), respectively.
Take `CN1CCCN(C(c2ccccc2)c2ccc(Cl)cc2)CC1` (centres undefined): the Potency in assay [1] is 26.8 µM (active); in assay [18], 21.3 µM (active); in assay [13], 15 µM (active); in assay [19], 13.3 µM (active). The Potency entry in [15], in assay [2], in [6], in assay [8], in assay [16] and in assay [11] was “inactive” throughout. In assay [12], the Potency entry is “inactive”.
As to `CCOc1ncc(F)c(=O)[nH]1`, the Potency result in [14], in assay [1], in [18], in [2], in assay [3] and in assay [5] was “inactive” each time. Also, the Potency result in assay [6], in [7], in assay [8], in assay [9], in [10] and in assay [11] was “inactive” throughout. Also, the Potency result in assay [12], in assay [13] and in assay [19] was “inactive” in each case.
As for `CCCCCCC(CO)CCCC` (centres undefined), the Potency result in assay [14], in [1], in assay [2], in assay [3], in assay [4] and in assay [5] was “inactive” throughout. For the same compound, the Potency result in [6], in assay [7], in assay [8], in assay [9], in [10] and in assay [11] was “inactive” throughout. Further, the Potency entry in [12], in assay [13] and in assay [19] was “inactive” each time.
